Bioassay records deposited in PubChem BioAssay by National Center for Advancing Translational Sciences (NCATS).
GLS inh: inhibitors of human glutaminase (GLS) | AID 624170 | GLS enzymatic activity, qHTS titration | Potency, µM (top dose mostly 45.5 µM), for inactives: at the top dose activity change, negative = inhibition, hits mostly inhibitors | hit rate 0.21% among 410,000; note: % is set by controls: 0 for no effect and ±100 for the full control effect
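Assay buffer: 45 mM KH2PO4 pH 8.2, 0.02% Tween-20. hKGA acts on L-glutamine (1 mM solution added); product glutamate is reported by an oxidase/peroxidase Amplex Red coupling, with fluorescence taken at baseline and 30 min.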
VDR inh: inhibitors of human vitamin D receptor | P11473 | VDR-SRC2-3 peptide fluorescence polarization, 2 h | Potency, µM, for the others: max response, negative = inhibition, most hits filed as inhibitors | hit rate 0.93% among 400,000; note: % is set by controls: 0 for no effect and ±100 for the full control effect
Target sequence (P11473 whole entry, looked up): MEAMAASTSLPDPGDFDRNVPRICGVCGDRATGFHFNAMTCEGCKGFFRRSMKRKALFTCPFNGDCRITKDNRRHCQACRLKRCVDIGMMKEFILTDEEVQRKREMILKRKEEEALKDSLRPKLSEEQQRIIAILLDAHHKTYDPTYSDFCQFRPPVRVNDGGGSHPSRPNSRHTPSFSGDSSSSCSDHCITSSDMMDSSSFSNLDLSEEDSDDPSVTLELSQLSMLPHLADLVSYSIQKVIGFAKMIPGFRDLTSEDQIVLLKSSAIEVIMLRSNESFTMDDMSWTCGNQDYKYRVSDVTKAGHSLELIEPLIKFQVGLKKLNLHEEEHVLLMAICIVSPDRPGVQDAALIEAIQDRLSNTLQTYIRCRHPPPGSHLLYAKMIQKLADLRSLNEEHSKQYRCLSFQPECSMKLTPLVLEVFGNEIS
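Compounds are added to VDR with labelled SRC2-3 coactivator peptide and held 2 h at room temperature. Inhibition of the VDR–peptide interaction is then read as a change in fluorescence polarization.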
Pin1 inhibitor: inhibitors of human Pin1; Q13526; Pin1 FP peptide displacement, HiFluor488, 10 min; Potency, µM (titrated, usually from 115 µM), for the others: top-dose activity, negative = inhibition, usual class: inhibitors; hit rate 0.009% among 390,000; AID 504891; active = well fitted inhibition curve with a large enough effect in the polarisation, with a control signal flat, not every such curve was filed as active; inconclusive = small, poorly fitted or top-dose-only effect, or effect the other way, or a change in a side signal; inactive = no such curve, though single readings can be large or run the other way; the % refers to the polarisation; note: % is set by controls: 0 for no effect and ±100 for the full control effect
Target sequence (Q13526 whole entry, looked up): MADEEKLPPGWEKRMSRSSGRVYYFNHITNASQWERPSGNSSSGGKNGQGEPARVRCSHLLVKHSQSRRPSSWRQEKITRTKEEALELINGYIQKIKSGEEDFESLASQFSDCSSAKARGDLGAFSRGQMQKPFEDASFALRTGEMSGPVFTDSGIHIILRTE
PGK inhibitor: inhibitors of T. brucei phosphoglycerate kinase; PGK/GAPDH coupled, Kinase-Glo luminescence, 60 min; Potency, µM (titrated, usually from 57.5 µM), inactives show top-dose activity change, negative = inhibition, most hits filed as inhibitors; P07378; hit rate 0.043% among 380,000; note: % is set by controls: 0 for no effect and ±100 for the full control effect; nearly all actives have a fitted effect of over 60% in size
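Luminescent ATP detection (Kinase-Glo Plus) follows a 60-minute room-temperature incubation, with wells lacking PGK as controls. Buffer: 100 mM TEA (pH 7.6), 5 mM MgCl2, 0.01% Tween-20. Coupling enzyme GAPDH (100 nM final) supplies unstable 1,3-BPG in-well.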
Tb PFK inh: inhibitors of T. brucei phosphofructokinase; O15648; T. brucei PFK, ADP-Glo luminescence; Potency, µM (top dose mostly 57.5 µM), inactives show at the top dose activity, negative = inhibition, usual class: inhibitors; hit rate 0.17% among 330,000; AID 485367;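 note: 0% = uninhibited 1x PFK enzyme wells and -100% = no-enzyme wells; nearly all actives have a fitted effect of over 60% in size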
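Activity is normalized to no-enzyme wells (full inhibition) and 1.25 nM enzyme wells (no inhibition). Reaction: 0.5 mM F6P, 0.1 mM ATP, 45 min RT, ADP-Glo luminescence; concentration-response curves fitted and classed by quality.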
VDR confirm: inhibits human vitamin D receptor, primary hit validation; shares compounds with VDR inh; VDR-coactivator inhibition assay, qHTS confirmation; Potency, µM, usual class: inhibitors; hit rate 89% among 840; AID 602199
VDR FP: VDR (human) coactivator binding inhibition, fluorescein polarization. shares compounds with VDR inh. VDR-coactivator binding, fluorescein fluorescence polarization. Potency, µM (highest dose often 57.1 µM), inactives show at the highest dose activity change, negative = inhibition, hits mostly inhibitors. hit rate 48% among 840. AID 602200
VDR bla: inhibits human VDR in beta-lactamase reporter cells | hit rate 23% among 840 | shares compounds with VDR inh | VDR beta-lactamase reporter cells, FRET ratio; cells co-treated with VDR agonist LG190178 | AID 602202 | Potency, µM (highest dose often 46.1 µM), for the others: at the highest dose activity change, negative = inhibition, actives largely listed as inhibitors; note: % is set by controls: 0 for no effect and ±100 for the full control effect
VDR viability: cell toxicity, VDR inhibitor hit counter-screen. shares compounds with VDR inh. cytotoxicity counter-screen, cell viability, qHTS. Potency, µM (highest dose often 48.3 µM), for inactives: top-dose activity change, negative = cytotoxicity, hits mostly cytotoxic. hit rate 18% among 840. AID 602204;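 note: plate controls were DMSO for no effect and high-concentration cycloheximide for full effect; nearly all actives have a fitted effect of over 75% in size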
An asterisk follows results filed as active. Hits are enriched below; roughly 1.1% of the tested compounds scored in any of these assays. Unless noted, calls come from the whole dose curve; as a rule, active = well fitted curve in the direction sought with a large enough effect; inconclusive = small, poorly fitted or top-dose-only effect, or another doubt; inactive = no such curve, though single readings can be large; an effect the other way counts as inactive or inconclusive. Potency is the fitted concentration of half-maximal effect.

What do the screens show for `COc1cc(C=CC(=O)c2ccccc2)cc(OC)c1OC`?
GLS inh: -13.2%

How did CN=c1nc(-c2ccccc2)n(-c2ccccc2)s1 do in these assays?
GLS inh: inconclusive; VDR inh: 50.1µM*; Pin1 inhibitor: 1.4%; PGK inhibitor: -1.9%; Tb PFK inh: -7.2%

What do the screens show for `COc1ccc([N+](=O)[O-])c(C=CC(=O)c2ccccn2)c1`?
GLS inh: -6.1%; PGK inhibitor: -3.7%

How did Cc1cc(C(=O)N2CCC2(C)C(=O)Nc2ccc3[nH]ncc3c2)nn1C (stereo unspecified) do in these assays?
GLS inh: -7.2%

Results for COc1ccc(-c2cccc3c2NC(=O)C3=O)cc1OC ?
GLS inh: 11.6%; VDR inh: inconclusive; Pin1 inhibitor: 2.7%; PGK inhibitor: -5.5%; Tb PFK inh: 12.8%

Results for COc1ccc(/C=C2\COc3ccccc3C2=O)cc1OC ?
GLS inh: -25.6%; VDR inh: inconclusive; Pin1 inhibitor: -0.7%; PGK inhibitor: -6.7%; Tb PFK inh: 0.7%; VDR confirm: 22.4*; VDR FP: 15.8µM*; VDR bla: inconclusive; VDR viability: inconclusive

How did C[C@H](CO)N1C[C@H](C)[C@@H](CN(C)CC2CC2)Oc2c(NC(=O)Cc3ccccc3)cccc2C1=O do in these assays?
GLS inh: 18.5%; VDR inh: 3.7%; Pin1 inhibitor: 2.4%; PGK inhibitor: 3.6%; Tb PFK inh: 3.0%

How did CCOC(=O)c1c(-c2ccccc2)csc1NC(=O)c1nc(S(=O)(=O)CC)ncc1Cl do in these assays?
GLS inh: -7.5%; VDR inh: 17.8µM*; Pin1 inhibitor: 12.7%; PGK inhibitor: -5.6%; VDR confirm: 3.16*; VDR FP: inconclusive; VDR bla: 4.61µM*; VDR viability: 21.2µM*

How did CC(NC(=O)c1sc2cc([N+](=O)[O-])ccc2c1Cl)C(C)(C)C (stereo unspecified) do in these assays?
GLS inh: -12.9%; VDR inh: inconclusive; Pin1 inhibitor: -17.0%; PGK inhibitor: inactive; Tb PFK inh: inconclusive; VDR confirm: 5.62*; VDR FP: 3.16µM*; VDR bla: -7.7%; VDR viability: 20.0%

What do the screens show for `CCc1nc2ccc(C(=O)Nc3ccc(Cl)c(Cl)c3)cn2c1N(C)Cc1ccc(OC)cc1`?
GLS inh: 2.8%

Results for COc1ccc(-c2cc(C(F)(F)F)nc(S(C)(=O)=O)n2)cc1 ?
GLS inh: 0.4%; VDR inh: 39.8µM*; Pin1 inhibitor: 5.2%; PGK inhibitor: 3.3%; Tb PFK inh: -21.6%; VDR confirm: 17.8*; VDR FP: 28.2µM*; VDR bla: inconclusive; VDR viability: inconclusive

Results for Cc1ccc(CN2C(=O)C(=O)c3cc(Br)cc(C)c32)cc1 ?
GLS inh: 3.2%; VDR inh: 17.8µM*; Pin1 inhibitor: 1.8%; PGK inhibitor: -7.7%; VDR confirm: 7.08*; VDR FP: 10µM*; VDR bla: -10.2%; VDR viability: -1.9%

Results for CCCS(=O)(=O)c1ncc(Cl)c(C(=O)Nc2sc3c(c2C(=O)NCC)CCCC3)n1 ?
VDR confirm: 3.16*; VDR FP: inconclusive; VDR bla: 5.8µM*; VDR viability: inconclusive

How did CCOc1ccc(NC(=O)[C@@H]2CCC(=O)N2C2OC(=O)c3ccccc32)cc1 (stereo partly specified) do in these assays?
GLS inh: 2.4%; VDR inh: -19.2%; Pin1 inhibitor: -8.0%; PGK inhibitor: -6.6%; Tb PFK inh: 1.6%

What do the screens show for `O=C(CN1C(=O)NC2(CCCC2)C1=O)Nc1cc(S(=O)(=O)N2CCCCC2)ccc1Cl`?
GLS inh: 7.6%; VDR inh: -5.2%; Pin1 inhibitor: 3.6%; PGK inhibitor: -1.7%; Tb PFK inh: 0.0%

How did Oc1cc2c(cc1C(c1ccc(Br)cc1)N1CCCC1)OCO2 (stereo unspecified) do in these assays?
GLS inh: -3.3%; VDR inh: 39.8µM*; Pin1 inhibitor: 5.4%; PGK inhibitor: inactive; Tb PFK inh: -7.3%; VDR confirm: 13.4*; VDR FP: 10µM*; VDR bla: -3.6%; VDR viability: inconclusive

How did O=C(/C=C/c1ccc(Br)cc1)c1ccco1 do in these assays?
GLS inh: -8.1%; VDR inh: 44.7µM*; Pin1 inhibitor: -0.6%; PGK inhibitor: -3.3%; Tb PFK inh: -4.4%; VDR confirm: 23.8*; VDR FP: inconclusive; VDR bla: 13.3%; VDR viability: 13.0%

How did CNC(=O)c1nnsc1S(=O)c1ccc(Cl)cc1 (stereo unspecified) do in these assays?
GLS inh: 0.0%; VDR inh: 5.62µM*; Pin1 inhibitor: -0.6%; PGK inhibitor: -5.5%; Tb PFK inh: -17.1%; VDR confirm: 3.77*; VDR FP: 4.47µM*; VDR bla: 16.4µM*; VDR viability: inconclusive

What do the screens show for `CCCNC(=O)c1nnsc1S(=O)c1ccc(Cl)cc1` (stereo unspecified)?
GLS inh: 0.0%; VDR inh: inconclusive; Pin1 inhibitor: -0.1%; PGK inhibitor: inactive; Tb PFK inh: -26.5%; VDR confirm: 0.891*; VDR FP: 1µM*; VDR bla: 13µM*; VDR viability: 21.2µM*

Results for O=C(NC1(O)C(=O)c2ccccc2C1=O)c1c(Cl)cccc1Cl ?
GLS inh: -9.7%; VDR inh: inconclusive; Pin1 inhibitor: -0.9%; PGK inhibitor: -14.9%; Tb PFK inh: 19.4%; VDR confirm: 3.98*; VDR FP: 3.98µM*; VDR bla: 7.5%; VDR viability: -4.2%
